The text below walks through data of PubChem BioAssay (NCI).

Compounds without any hit were thinned out: in the full panel of roughly 83,000, 20% have a hit.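 Step 1: grow cells in 96-well plates. Step 2: add test compound at a single concentration. Step 3: incubate 48 h. Step 4: record percent growth.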 Activity calls are given as the source filed them.

The subject of the assay is HS 578T breast. Description: NCI-60 one-dose screen, 48 h (100 = growth as untreated, 0 = no growth, -100 = all killed). To be noted: 10 µM unless noted. The procedure:
Growth inhibition of the HS 578T human tumor cell line is measured as a screen for anti-cancer activity. Cells are grown in 96 well plates and exposed to the test compound for 48 hours. Compounds are tested at a single concentration, which is 10^-5 M for most compounds. The reported endpoint is percent growth (GI% or GIPRCNT), where numbers from 0 - 100% represent growth inhibition, and numbers from -100% - 0 represent cell death. For example, a value of 40 represents 60% growth inhibition. A value of 0 means no net growth occurred over the course of the experiment. A value of -40 indicates 40% of cells at the beginning of the experiment died by the end of the experiment. A value of -100 means all cells are dead at the end of the experiment.
NCI-60 Human Tumor Cell Lines Screen was performed using the standard one-dose NCI protocol, which is described in more detail at https://dtp.cancer.gov/discovery_development/nci-60/default.htm.
Compounds with GIPRCNT values below 10 were considered active. Activity score was based on GIPRCNT using the following formula: […]
Score is 0 for GIPRCNT values of 100 or above, 50 for GIPRCNT values of 0, and 100 for GIPRCNT values of -100.
For `CCCCCCCCCCCCNc1ncnc2[nH]ncc12`, the growth was 92.4% (inactive).

For the compound `Cc1ccc(NC(=O)CSc2nnc3n(Cc4ccccc4)c(=O)c4c(C)c(C(N)=O)sc4n23)cc1`, the growth was 6.99% (active).

`COc1ccc(Nc2nccc(N3CCN(c4c5ccc(Cl)cc5nc5ccc(OC)cc45)CC3)n2)cc1`: the growth was 80.3% (inactive).

For the compound `O=C1CCCN1C1CCN(Cc2cc3ccccc3[nH]c2=O)c2ccccc21` (stereo not given), the growth is 98% (inactive).

Turning to `COc1ccc(-c2nnc(COc3ccc(NC(=O)Nc4cc(C(F)(F)F)cc(C(F)(F)F)c4)cc3F)o2)cc1`, the growth is 16.8% (inactive).

For the compound `C=C(C)[C@H]1CC/C(C)=C/CC[C@]2(C)O[C@H]2CC/C(C=O)=C\C1O` (stereo not given in full), the growth is 114% (inactive).

With `ClC1=C(Cl)C(Cl)=C(Cl)C1=Cc1ccc(Cl)cc1`, the growth is -12.2% (active).

As for `CC(C)c1nc(N(C)S(C)(=O)=O)nc(-c2ccc(F)cc2)c1/C=C/[C@@H](O)C[C@@H](O)CC(=O)O`, the growth was 110% (inactive).

As to `O=C(/C=C/c1cc2ccccc2[nH]c1=O)c1ccc(Cl)cc1`, the growth was 54% (inactive).

Consider `COc1cccc(C2C(C#N)=C(N)Oc3cc(OC)ccc32)c1` (stereo not given), for which the growth was 11.3% (inactive).

For the compound `COc1cc(/C=C2\COc3ccc(O)cc3C2=O)cc(OC)c1`, the growth is 77.4% (inactive).

As to `NC(=O)c1ncn([C@@H]2O[C@H](CO)[C@@H](O)[C@H]2O)n1`, the growth is 113% (inactive).

As for `COc1ccc(C(=O)/C=C/c2c(Cl)nc3c(c(C)nn3-c3ccccc3)c2-c2ccc(Br)cc2)cc1`, the growth was 113% (inactive).

For the compound `Cc1cc2c(cc1C)Nc1sc(NC(=O)CN3CCN(C)CC3)nc1C(=O)N2`, the growth is 106% (inactive).

Regarding `COc1cc(C2NC(c3ccc(Cl)cc3)C(C)C(=NC(=O)c3cnccn3)C2C)cc(OC)c1OC` (stereo not given), the growth was 109% (inactive).

For the compound `O=C(Nc1ccncc1)C(=O)c1cn(S(=O)(=O)c2cccc(F)c2)c2ccccc12`, the growth is 55.8% (inactive).

`Cc1cc(CC(=O)O)n(C)c1C(=O)c1ccc(Cl)cc1`: the growth was 110% (inactive).

With `Clc1nc(Cl)c2ncn(-c3ccccc3)c2n1`, the growth was 12.4% (inactive).

Consider `COc1ccc2c(c1)C(=O)c1c-2c(=O)n(CCCCCCC(=O)NO)c2ccccc12`, for which the growth is -2.26% (active).

As for `CCn1c2ccccc2c2ccc(C(C)=O)cc21`, the growth is 144% (inactive).

For the compound `O=C(Cc1ccccn1)C(F)(F)C(F)(F)C(F)(F)F`, the growth is 102% (inactive).

For the compound `COc1ccc(/C=C/C(=O)Nc2cccnc2Nc2ccc(F)cc2)cc1`, the growth was 103% (inactive).

Consider `O=c1cc(-c2cccnc2)oc2c1ccc1ccccc12`, for which the growth is 66.5% (inactive).

On to `CCOC(=O)C(Cc1ccccc1)(C(=O)OCC)C(Br)C(=O)c1ccccc1` (stereo not given), for which the growth is 83.1% (inactive).

Consider `Cc1nn(-c2ccc(Cl)cc2)c2nc3c(nc12)c(=O)oc1ccccc13`, for which the growth is 107% (inactive).

As for `Clc1ncn[nH]1`, the growth is 106% (inactive).

Consider `COc1ccc2c(c1)C(=O)c1c-2c(OCCCN(C)C)nc2cc(Br)ccc12`, for which the growth is 81.4% (inactive).

Turning to `CC(=O)O[C@H]1C(=O)[C@@]2(C)C([C@H](OC(=O)c3ccccc3)[C@]3(O)C[C@H](OC(=O)[C@H](O)[C@@H](NC(=O)c4ccccc4)c4ccccc4)C(C)=C1C3(C)C)[C@]1(OC(C)=O)CO[C@@H]1C[C@@H]2O` (stereo not given in full), the growth is 14.9% (inactive).

As to `COc1ccc(/C=N\Nc2ccc([N+](=O)[O-])cn2)cc1OC`, the growth is 47.8% (inactive).

With `COC(=O)[C@]1(C(C)C)N[C@H](c2cn(-c3ccccc3)nc2-c2ccccc2)[C@@H]2C(=O)N(c3ccc(Cl)cc3)C(=O)[C@@H]21`, the growth is 117% (inactive).

As for `CCCCOc1ccc(C(C)(C)c2ccc(OCCCC)cc2)cc1`, the growth is 105% (inactive).

Turning to `Cc1cc(C(C)(C)C)cc(C)c1CC1=NCCN1`, the growth is 102% (inactive).

For `COc1ccc2c(c1)C(=O)/C(=C/c1cccc(OCC(=O)c3ccccc3)c1)CC2`, the growth is 98.6% (inactive).

Consider `C=C(C)[C@H]1CC/C(C)=C/CC[C@]2(C)O[C@H]2CC/C(COC(C)=O)=C\C1=O`, for which the growth is 119% (inactive).

On to `S=C(Nc1ccc(C2=NCCN2)cc1)Nc1ccc(C2=NCCN2)cc1`, for which the growth was 110% (inactive).

Consider `N#Cc1c(N)[nH]c(S)c1C#N`, for which the growth was 104% (inactive).

With `Cc1ccc([N+](=O)[O-])cc1NC(=O)Nc1cccc(F)c1`, the growth is 120% (inactive).

With `CCOC(=O)c1c(NC(=O)C2CCCCC2C(=O)O)sc2c1CCCC2` (stereo not given), the growth is 103% (inactive).

For `O=C(Nc1nc2ccccc2s1)c1cc(-c2ccc(F)cc2)n2nc(-c3ccccc3)cc2n1`, the growth is 59.7% (inactive).

Take `CCC1=C(c2ccc(OC)cc2)C(C)(C)Oc2cc(O)c(CN3CCCC3)cc21`: the growth is 86% (inactive).
